# 14-3-3 Bad inh – disrupts binding of bovine 14-3-3 zeta to phospho-Bad peptide; inhibition, % at 21.7 µM; TR-FRET 14-3-3zeta/Dy647-pBad peptide displacement, 1 h; hit rate 0.71% among 220,000;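 active = inhibition above about 70%, limit read from the data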;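 note: 0% = full 14-3-3 plus peptide FRET controls and 100% = background without 14-3-3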
# m-calpain inh – inhibitors of pig calpain II; purified calpain II, fluorogenic peptide substrate, 30 min; inhibition, % at 16 µM; hit rate 0.37% among 220,000; AID 1236;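 active = inhibition above about 50%, limit read from the data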
# Efa HMGR inh – blocks class II HMG-CoA reductase of Enterococcus faecalis; purified E. faecalis HMGR, NADPH absorbance 340 nm kinetic; inhibition, % at 10 µM; hit rate 0.41% among 190,000; AID 1066;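 active = inhibition above a set limit, the median over all tested compounds plus 3 SD, cut at about 9.5% in these data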;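 note: enzyme runs in reverse so mevalonate oxidation gives rising NADPH absorbance; 0% = complete reaction with DMSO and 100% = background rate lacking mevalonate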
# TNF necrop inh – inhibitors of TNF-alpha induced necroptosis in Jurkat FADD-/- cells. activation (protection from cell death), % at 10 µM. Jurkat FADD-/- TNF necroptosis rescue, ATP luminescence, 24 h; 0 = TNF only, 100 = no-TNF cells. hit rate 0.068% among 220,000;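 active = activation, meaning protection from cell death, of at least 50% relative to plate controls; inactive = activation below 50%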;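 note: necroptosis triggered by 40 ng/mL TNF-alpha added together with compound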
# ROMK mod – modulators of human ROMK potassium channel. P48048. Tet-inducible ROMK, thallium flux fluorescence; actives lie on both sides. B-score at 10 µM. hit rate 2% among 130,000. AID 1918;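 active = signal ratio slope over the read window, or its plate-corrected B-score, at least 3 SD from the plate mean, either direction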;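 note: B-score of the F/F0 ratio slope over 7 to 12 s after thallium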
# Target sequence (P48048 whole entry, looked up): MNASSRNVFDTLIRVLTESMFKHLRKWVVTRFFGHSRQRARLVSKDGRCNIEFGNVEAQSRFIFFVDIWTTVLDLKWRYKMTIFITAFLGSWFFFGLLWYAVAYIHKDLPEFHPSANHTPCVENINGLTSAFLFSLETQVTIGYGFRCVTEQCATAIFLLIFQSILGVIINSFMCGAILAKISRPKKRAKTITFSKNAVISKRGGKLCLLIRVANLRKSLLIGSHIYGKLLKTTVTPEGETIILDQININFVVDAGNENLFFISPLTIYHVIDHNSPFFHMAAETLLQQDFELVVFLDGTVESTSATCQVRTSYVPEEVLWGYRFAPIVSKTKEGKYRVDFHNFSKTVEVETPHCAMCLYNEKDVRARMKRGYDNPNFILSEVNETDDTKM
# zVAD death inh – blocks zVAD induced death of L929 cells | L929 zVAD necroptosis rescue, ATP luminescence, 24 h; with zVAD 60 µM | viability rescue, % at 10 µM | hit rate 0.38% among 220,000;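 active = activation, scaled between plate controls, above about 75%, limit read from the data; inactive = activation under that limit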;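 note: 0% = zVAD with DMSO and 100% = DMSO alone without zVAD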
# An asterisk follows results filed as active; i = inactive; / = no result shown; [ ] = another dose, or the depositor's remark. This is a sample that favours compounds with a hit; in the whole collection about 3% have one here.
SMILES,14-3-3 Bad inh,m-calpain inh,Efa HMGR inh,TNF necrop inh,ROMK mod,zVAD death inh
CCn1c(CSc2nccn2C)nc2cc(C(=O)O)ccc21,72*,-28,-4,-2,/,0
COc1cc(CN2CCN(c3ccc(C)cc3)CC2)cc([N+](=O)[O-])c1O,83*,-6,3,-1,/,0
O=C1c2ccccc2NC(c2ccccn2)N1c1ccccc1F (centres undefined),-7,i,-9,-1,/,0
Cc1cc(C(=O)N[C@H](c2ccccc2)[C@@]2(C)C[C@@H]2[C@@H](C)C(=O)Nc2ccc3ccccc3c2)no1,-3,-27,25*,2,-2.6,1
COc1ccc(Br)cc1CN1CCCC(C(=O)N2CCCCC2)C1 (centres undefined),73*,2,1,1,-0.96,0
CC(C)CC(NC(=O)OC(C)(C)C)c1cn([C@@H](CCC(=O)OC(C)(C)C)C(=O)N2CCN(C(=O)OC(C)(C)C)CC2)nn1 (some centres undefined),3,4,-4,1,/,1
CCN(CC)c1ccc(NC(=O)c2ccc3c(c2)c(C)c(C)n3C)cc1,21,-45,-2,-2,-0.39,50
Clc1ccccc1-c1ccc(CN2CCN(c3ccccc3)CC2)o1,73*,-22,-8,1,0.24,0
COc1cc(/C=C2/C(=O)NN(c3cccc(C)c3)C2=O)cc([N+](=O)[O-])c1O,22,-10,-4,-1,0.51,2
O=C(Nc1ccc(C(=O)O)cc1)/C(=C\c1cccc([N+](=O)[O-])c1)NC(=O)c1ccc(Br)o1,-10,-20,-1,0,0.13,1
Cc1ccc(CNC(=O)c2ccc(CN3CCOCC3)cc2)cc1,24,10,11*,0,0.17,4
CCn1[nH]c(=O)c(=Nc2c(C)n(C)n(-c3ccccc3)c2=O)cc1-c1ccc(Cl)cc1,91*[fluorescence artefact?],-11,1,1,-0.065,0
CC(C)NC(=S)N/N=C/C1=CCC2CC1C2(C)C (centres undefined),-6,51*,1,-2,-0.054,1
COCCNS(=O)(=O)c1ccc(SC)cc1,12,2,0,50*,/,0
CC(=O)Nc1nc2n(n1)C(c1ccccc1)C=C(c1ccccc1)N2 (centres undefined),2,-415,-1,-1,/,1
O=C(NN=C1C2CC3CC(C2)CC1C3)c1cccc(S(=O)(=O)N2CCOCC2)c1,-9,24,1,1,/,0
Cc1noc(C)c1COC(=O)/C=C/c1ccccc1Cl,-3,33,-5,-1,0.36,0
CCc1ccc(N(C(=O)Cc2cccs2)C(C(=O)NC2CCCCC2)c2cn(C)nc2C)cc1 (centres undefined),15,23,-2,-5,/,0
Cc1ccccc1C(=O)Nc1ccc2c(C#N)c3nc4ccccc4nc3n2c1,89*[fluorescence artefact?],-25,-9,-4,/,0
O=C(C=C=Nc1ccccc1)C(=O)N=C=Cc1ccccc1,-15,13,/,-26,/,7
COc1ccccc1OCCNc1nc2c(c(=O)n(C)c(=O)n2C)n1C,-10,-15,4,-2,0.85,0
O=C(CC1(O)C(=O)Nc2ccccc21)c1ccccc1O (centres undefined),1,21,4,-2,/,0
CCOc1c(Br)cc(CNc2ccc3c(c2)OCCO3)cc1OC,1,-2,-4,-18,3.4,-1
Cc1cccc(Cl)c1NNC(=O)Nc1c([N+](=O)[O-])c(C)nn1C,0,9,/,-1,0.47,-1
COc1ccc(C(=O)c2sc3nc(C)cc(-c4cccs4)c3c2N)cc1OC,-10,-14,1,1,/,2
CCOC(=O)C1CCCN(Cc2ccccc2Cl)C1 (centres undefined),71*,31,-8,9,-0.74,-1
Cc1nc(N2CCN(c3ccccc3)CC2)nc2c1C(=O)CC(C)C2 (centres undefined),13,72*,-4,-4,/,0
Cc1cccc(OCC(=O)NNC(=O)CCc2ccccc2)c1,1,27,53*,1,-0.056,0
O=C1NN=C(c2ccc(Cl)cc2)CC1c1cccc(Br)c1 (centres undefined),-6,54*,0,1,-1.5,4
CCOc1cc(CN2CCN(c3cccc(C(F)(F)F)c3)CC2)ccc1OC,70*,-22,0,0,-0.056,-1
